Experimental data as given in the supplement of paper PMC13380429.

Tested on: Vero E6 infected with SARS-CoV-2
Assay: inhibition of SARS-CoV-2 cytopathic effect; higher = more antiviral protection, active = above 15
Conditions: 48 h

Measured: inhibition of SARS-CoV-2 cytopathic effect

Nc1ccc(-c2ccc3ncc4ccc(=O)n(-c5cccc(C(F)(F)F)c5)c4c3c2)cn1 [torin-2]
inactive: 1 nM 0.99% | 8.33 nM -0.26% | 100 nM -2.28% | 833.33 nM -4.78% | 10000 nM -8.11%

C[N+]1(C)CCC(OC(=O)C(c2ccccc2)c2ccccc2)CC1
inactive: 1 nM -1.59% | 8.33 nM 2.05% | 100 nM 1.2% | 833.33 nM 1.67% | 10000 nM 1.67%

C[C@](O)(COc1ccc(C#N)cc1)C(=O)Nc1ccc(C#N)c(C(F)(F)F)c1 [ostarine]
inactive: 1 nM -0.2% | 8.33 nM -1.03% | 100 nM 1.02% | 833.33 nM -1.16% | 10000 nM 1.37%

CCN(C(C)=O)c1cccc(-c2ccnc3c(C#N)cnn23)c1
inactive: 1 nM -0.78% | 8.33 nM -1.57% | 100 nM -2.79% | 833.33 nM -0.59% | 10000 nM -0.53%

O=C(C1CC1)N1CC[C@@H](Cc2n[nH]c(=O)n2-c2ccc(-c3ccc4occc4c3)cc2)C1
inactive: 1 nM -1.12% | 8.33 nM -1.14% | 100 nM -1.43% | 833.33 nM -0.64% | 10000 nM -4.48%

COc1cc2/c(=N/c3ccc(Br)cc3F)nc[nH]c2cc1OCC1CCN(C)CC1 [vandetanib]
inactive: 1 nM -1.28% | 8.33 nM 2.63% | 100 nM -1.67% | 833.33 nM -6.04% | 10000 nM -3.93%

O=C(OOC(=O)c1ccccc1)c1ccccc1 [benzoyl-peroxide]
inactive: 1 nM 2.98% | 8.33 nM 2.38% | 100 nM -1.92% | 833.33 nM -1.86% | 10000 nM -0.05%
